Bead autofluor = compound fluorescence in toxin protease inhibitor counterscreen. compound autofluorescence counterscreen, microsphere flow cytometry; active compounds read high. fluorescence intensity (test concentration not listed). actives 3.1% (n = 360,000). AID 624483; in the data active means fluorescence intensity above about 16000; inconclusive means no clear call, values can overlap the other calls
BoNT F protease = BoNT F light chain protease inhibition; Multiplex microsphere protease cleavage assay, flow cytometry; inhibition, % at 10 µM; actives 0.22% (n = 360,000); in the data active means inhibition above about 35%, passing the limit was not always enough; inconclusive means no clear call, values can overlap the other calls; further: plate controls were buffer without enzyme for full effect and enzyme alone for no effect
SARS 3CLpro inh = SARS-CoV 3CLpro protease inhibition; recombinant SARS-CoV 3CLpro, quenched FRET peptide cleavage; inhibition, % at 6 µM; P0C6X7; AID 1706; actives 0.14% (n = 290,000); in the data active means inhibition above about 12%
Anthrax LF inh2 = inhibitors of Bacillus anthracis lethal factor protease. actives 0.12% (n = 360,000). P15917. multiplex microsphere protease cleavage assay, LF. AID 588501. inhibition, % at 10 µM; further: plate controls were buffer without enzyme for full effect and enzyme alone for no effect
BoNT-A LC inh2 = BoNT A light chain protease inhibition | actives 0.17% (n = 360,000) | multiplex microsphere protease substrate cleavage, flow cytometry | inhibition, % at 10 µM; further: plate controls were buffer without enzyme for full effect and enzyme alone for no effect
VHR inh abs = blocks human VHR1 dual specificity phosphatase | AID 1654 | actives 0.52% (n = 290,000) | inhibition, % at 13.3 µM | recombinant VHR phosphatase, pNPP absorbance | P51452; in the data active means inhibition above about 50%
Target sequence (P51452 whole entry, looked up): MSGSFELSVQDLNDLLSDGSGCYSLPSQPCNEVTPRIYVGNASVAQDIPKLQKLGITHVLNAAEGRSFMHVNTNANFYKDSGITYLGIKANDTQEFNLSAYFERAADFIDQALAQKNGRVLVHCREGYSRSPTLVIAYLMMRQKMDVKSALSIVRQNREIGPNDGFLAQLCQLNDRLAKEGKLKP
* = called active by the depositor; ? = inconclusive; / = no result shown. Sampled rows, rich in hits. Any-hit rate of the full collection: about 3.9%. Unless noted, no stated cut-off is given here; in the data, active means inhibition above about 30%; inconclusive means no clear call, values can overlap the other calls; inactive means below that.

SMILES | Bead autofluor | BoNT F protease | SARS 3CLpro inh | Anthrax LF inh2 | BoNT-A LC inh2 | VHR inh abs
Fc1ccc(CN2CCCCCCC2)c(F)c1 | 9428 | 3 | -9 | -8 | -1 | 3
CCC(=O)Nc1cc2c(C)cc(=O)oc2cc1C | 4482 | -4 | 1 | 4 | 0 | 56*
O=C(O)CCSCC(=O)Nc1c(C(=O)C2CC2)oc2ccccc12 | 4048 | ? | 2 | 5 | 1 | -1
COc1cc(CN2CCCC(C)C2)cc([N+](=O)[O-])c1O (configuration not stated) | 23731* | -2 | 1 | 0 | 0 | 22
COc1ccc(NC(=O)C(C)NS(=O)(=O)c2ccc(NC(C)=O)cc2)cc1Cl (configuration not stated) | 23479* | -4 | -1 | -3 | 0 | 33
CCn1cc(C(=O)NNC(=O)c2ccc(Cl)cc2)c(=O)c2ccc(C)nc21 | 4295 | 4 | 0 | 3 | 1 | 52*
CCc1cnc(Nc2nc(C(N)Cc3ccc(F)cc3)cs2)nc1 (configuration not stated) | 4456 | -16 | / | -13 | -1 | /
O=C(CCCN1C(=O)c2ccccc2C1=O)Oc1ccc(F)cc1 | 23354* | -3 | -6 | -1 | -1 | -1
CC(C)c1ccc(NC(=O)CCS(=O)(=O)c2cccc3nonc23)cc1 | 5979 | 3 | 6 | -1 | 0 | 8
O=C(COn1nnc2ccc(S(=O)(=O)N3CCOCC3)cc21)Nc1c(F)c(F)c(F)c(F)c1F | 4353 | -3 | 2 | -2 | 0 | 21
O=c1[nH]c(=S)n(CCC2=CCCCC2)c(O)c1C=NCc1cccnc1 | 24166* | -5 | -1 | -8 | ? | 29
c1ccc(CNC2=NCCCC2)cc1 | 3801 | -6 | 1 | -2 | 0 | 15
Cn1ccc2c(-c3ccc(C(N)=O)cc3)cc3c(c21)C1CCC3O1 (configuration not stated) | 5374 | -5 | / | -2 | -1 | /
Cc1cnc(C(=O)OCC(=O)C23CC4CC(CC(C4)C2)C3)cn1 | 4842 | -2 | -2 | 1 | -3 | 0
COC(=O)C1=NN(c2ccc(C)cc2)C2(S1)SC(C(C)=O)=C(C)N2c1ccccc1 (configuration not stated) | 23648* | -7 | 0 | -5 | -3 | -4
CC1(C)COC(c2cc3c(cc2Br)OCO3)OC1 | 3737 | 3 | / | 6 | 0 | /
Cc1cc2ncn(-c3ncnc4scc(-c5ccccc5)c34)c2cc1C | 24244* | -5 | -1 | 0 | ? | 27
CCn1c(C)c(CS(=O)(=O)c2ccccc2)[nH]c1=O | 3517 | -5 | -5 | -11 | -1 | 2
COc1ccc(-n2c(SC)nc(O)c(Cc3ccccc3)c2=O)cc1 | 22787* | -2 | 6 | 0 | ? | 7
CCc1noc(C)c1C(=O)NCCc1ccc(S(N)(=O)=O)cc1 | ? | 5 | / | 0 | 2 | /
Cn1cnnc1SCC(=O)c1ccc2c(c1)OCCO2 | 16723* | -2 | 3 | -4 | -2 | 12
CCOC(=O)C1CCCN(C(=S)Nc2cccc(Cl)c2C)C1 (configuration not stated) | 7249 | -8 | -7 | -2 | -1 | 19
O=C(c1ccc(F)cc1)N1CCC2(CC1)NCCc1[nH]cnc12 | 5359 | 5 | -2 | -3 | -1 | 56*
CC(C)(C)C(=O)Nc1ccccc1C(=O)N1CCCC1 | 3805 | -3 | 5 | -4 | 0 | 9
CCC1CCCCN1CCCCOc1cccc(Cl)c1 (configuration not stated) | 3317 | -2 | -2 | 10 | -1 | /
Cc1c(Cl)cccc1NC(=S)Nc1ccc(S(=O)(=O)Nc2ncccn2)cc1 | 2941 | -8 | / | -3 | 0 | /
Cc1ccc2cc(CN(CC3CCCO3)S(=O)(=O)c3ccccc3)c3nnnn3c2c1 (configuration not stated) | 17821* | 10 | -4 | -6 | 10 | 40
Cn1c(=O)c2c(-c3ccccc3)n(-c3ccccc3N)cc2n(C)c1=O | 3626 | -3 | / | -3 | 0 | /
O=C(NC(C(=O)c1ccccc1)n1cnccc1=O)c1ccccc1 (configuration not stated) | 3740 | -17 | 2 | -4 | -1 | 32
